# Screening data: PubChem BioAssay, several laboratories
# In the library only some 3.2% were active in any assay of this set; here they are far more common.
# TcdB inh: TcdB glycohydrolase inhibitors, primary screen, biochemical, single point, plate reader | Toxin B (Clostridioides difficile), P18177 | TcdB glycohydrolase enzymatic assay | inhibition, % at 9.99 µM | 350,000 tested, 0.24% active | AID 652162, 2013; in the data active = inhibition above about 10%
# Target sequence (P18177 whole entry, looked up): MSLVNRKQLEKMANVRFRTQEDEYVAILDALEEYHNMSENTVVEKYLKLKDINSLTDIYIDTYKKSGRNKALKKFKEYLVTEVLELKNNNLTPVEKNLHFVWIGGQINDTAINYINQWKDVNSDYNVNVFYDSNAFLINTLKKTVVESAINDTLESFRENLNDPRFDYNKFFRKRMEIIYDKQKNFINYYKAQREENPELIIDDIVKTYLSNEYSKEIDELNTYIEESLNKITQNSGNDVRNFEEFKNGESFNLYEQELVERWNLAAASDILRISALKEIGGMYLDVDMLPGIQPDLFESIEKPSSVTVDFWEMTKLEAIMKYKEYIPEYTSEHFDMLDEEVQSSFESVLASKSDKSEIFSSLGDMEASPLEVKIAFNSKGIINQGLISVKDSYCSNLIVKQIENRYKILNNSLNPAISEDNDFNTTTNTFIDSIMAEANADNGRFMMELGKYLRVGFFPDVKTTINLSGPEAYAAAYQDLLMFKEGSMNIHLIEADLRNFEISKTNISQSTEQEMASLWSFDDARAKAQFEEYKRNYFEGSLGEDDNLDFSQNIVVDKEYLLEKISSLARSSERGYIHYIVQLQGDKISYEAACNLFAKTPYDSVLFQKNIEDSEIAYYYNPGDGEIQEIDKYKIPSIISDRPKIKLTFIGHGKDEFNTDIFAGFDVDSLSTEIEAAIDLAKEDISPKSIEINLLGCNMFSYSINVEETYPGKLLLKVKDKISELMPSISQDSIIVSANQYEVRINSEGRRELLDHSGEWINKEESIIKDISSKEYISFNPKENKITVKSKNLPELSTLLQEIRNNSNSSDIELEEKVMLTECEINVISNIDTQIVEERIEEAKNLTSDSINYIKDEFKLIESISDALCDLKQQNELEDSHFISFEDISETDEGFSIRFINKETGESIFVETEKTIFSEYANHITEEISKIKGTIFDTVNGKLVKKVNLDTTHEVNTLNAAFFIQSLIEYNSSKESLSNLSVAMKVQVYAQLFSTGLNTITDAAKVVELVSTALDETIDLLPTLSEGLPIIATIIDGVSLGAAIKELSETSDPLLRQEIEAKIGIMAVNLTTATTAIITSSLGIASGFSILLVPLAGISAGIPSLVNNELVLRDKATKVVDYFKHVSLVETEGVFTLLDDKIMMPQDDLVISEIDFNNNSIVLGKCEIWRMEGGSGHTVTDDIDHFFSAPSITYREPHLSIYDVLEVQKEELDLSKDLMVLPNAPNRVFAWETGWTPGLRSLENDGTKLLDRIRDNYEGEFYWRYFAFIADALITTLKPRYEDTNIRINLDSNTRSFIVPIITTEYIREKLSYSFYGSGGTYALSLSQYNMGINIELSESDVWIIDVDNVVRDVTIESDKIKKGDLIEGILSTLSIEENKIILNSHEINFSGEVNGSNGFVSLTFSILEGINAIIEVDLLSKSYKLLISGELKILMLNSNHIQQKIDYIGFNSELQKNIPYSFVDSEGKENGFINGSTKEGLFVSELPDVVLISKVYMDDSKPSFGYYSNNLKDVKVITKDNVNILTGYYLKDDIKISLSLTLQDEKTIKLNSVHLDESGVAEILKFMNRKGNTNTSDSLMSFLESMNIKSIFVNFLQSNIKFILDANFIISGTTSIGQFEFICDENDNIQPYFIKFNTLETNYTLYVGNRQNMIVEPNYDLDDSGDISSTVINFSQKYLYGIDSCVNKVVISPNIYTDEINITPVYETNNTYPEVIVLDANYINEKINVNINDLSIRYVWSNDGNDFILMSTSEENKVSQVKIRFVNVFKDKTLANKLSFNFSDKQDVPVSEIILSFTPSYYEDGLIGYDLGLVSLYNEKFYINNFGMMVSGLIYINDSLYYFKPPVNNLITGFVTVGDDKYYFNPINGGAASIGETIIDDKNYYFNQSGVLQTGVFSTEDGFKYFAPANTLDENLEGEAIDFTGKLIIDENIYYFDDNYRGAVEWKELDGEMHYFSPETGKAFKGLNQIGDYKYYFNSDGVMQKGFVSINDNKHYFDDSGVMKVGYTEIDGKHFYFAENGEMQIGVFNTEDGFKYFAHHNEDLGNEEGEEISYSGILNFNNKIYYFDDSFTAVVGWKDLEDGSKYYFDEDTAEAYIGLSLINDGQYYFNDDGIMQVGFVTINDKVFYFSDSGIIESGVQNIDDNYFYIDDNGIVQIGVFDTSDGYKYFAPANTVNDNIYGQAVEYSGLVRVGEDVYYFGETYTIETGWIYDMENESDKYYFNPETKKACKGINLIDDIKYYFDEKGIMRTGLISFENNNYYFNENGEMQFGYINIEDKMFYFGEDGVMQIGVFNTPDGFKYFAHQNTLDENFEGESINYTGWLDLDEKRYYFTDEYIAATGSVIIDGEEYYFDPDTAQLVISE
# GDH-TPI counter: GDH-TPI coupling enzyme inhibitors, primary screen, artefact control for M. tuberculosis FBA inhibitor project, biochemical, absorbance, full deck; GDH-TPI coupled enzyme counterscreen, NADH absorbance; inhibition, % at 4.8 µM; 360,000 tested, 1.2% active; AID 588335, 2011; in the data active = inhibition above about 30%;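 also: 0% = DMSO wells and 100% = wells lacking the enzyme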
# PrPC TRFRET: inhibitors of human cell surface prion protein PrPC, primary screen, cell-based, TR-FRET. Major prion protein (Homo sapiens), P04156. inhibition, % at 13.8 µM. TR-FRET read-out. 370,000 tested, 0.43% active; in the data active = inhibition above about 24%; also: 0% = median of the test wells and 100% = reference compound wells
# Mtb FBA inh: Mtb FBA enzyme inhibitors, primary screen, biochemical, fluorescence, strain H37Rv; 360,000 tested, 2.3% active; Fructose-bisphosphate aldolase (Mycobacterium tuberculosis (strain ATCC 25618 / H37Rv)), …; AID 588726, 2011; purified M. tuberculosis FBA, fluorescence read-out; inhibition, % at 1 µM; in the data active = inhibition above about 27%;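 also: 0% = vehicle and 100% = reference inhibitor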
# Y pestis TopoI: Yersinia pestis topoisomerase I inhibitors, primary screen, biochemical, cleavage product accumulation, plate reader, single point; AID 504884, 2011; 360,000 tested, 0.064% active; activity, % at 10 µM; Y. pestis Topo-I cleavage product accumulation; DNA topoisomerase I (Yersinia pestis CO92); in the data active = activity above about 50%, passing the limit was not always enough
# PrPC TRFRET cf: confirmation of inhibitors of cell surface human prion protein, confirmation, cell-based, TR-FRET; inhibition, % at 13.8 µM; shares compounds with PrPC TRFRET; cell surface PrPC level; 1,500 tested, 65% active; in the data active = inhibition above about 25%
# LD9 tox: cytotoxicity in LD9 cells, cytotoxicity control for cell surface PrPc inhibitor project, cell-based, luminescence, high throughput; shares compounds with PrPC TRFRET; luminescence viability; inhibition, % at 13.8 µM; 1,500 tested, 29% active; AID 743201, 2013; in the data active = inhibition above about 9.5%
# * hit, by the source's call; / = no result given.
SMILES,TcdB inh,GDH-TPI counter,PrPC TRFRET,Mtb FBA inh,Y pestis TopoI,PrPC TRFRET cf,LD9 tox
C[C@@H]1CN([C@@H](C)CO)C(=O)c2cc(NC(=O)Nc3cccc4ccccc34)ccc2O[C@H]1CN(C)S(=O)(=O)c1ccc(F)cc1,-1,/,/,/,/,/,/
C[C@@]12C(=O)N(c3cccc(F)c3)C(=O)N1[C@@H]1c3ccccc3OC[C@@H]1[C@H]2c1ccccc1,-10,-1,29*,0,4,16,-1
C[C@@H]1CN([C@@H](C)CO)C(=O)c2cccc(NS(=O)(=O)c3ccccc3)c2O[C@H]1CN(C)Cc1ccccc1,-19,/,/,/,/,/,/
Cc1ccc(NC(=O)C2=CC=CN3CCS(=O)(=O)N=C23)cc1,-2,8,-2,2,3,/,/
CCCCOc1ccc(/C(O)=C2/C(=O)C(=O)N(Cc3cccnc3)C2c2ccncc2)c(C)c1 (configuration not stated),/,12,45*,1,-9,70*,2
CC(=O)Nc1ccc(NS(=O)(=O)c2ccc(-c3cnc(C4CC4)o3)cc2)cc1,2,-14,-6,1,-2,/,/
CC(C)NC(=O)Nc1ccc2c(c1)C(=O)N([C@@H](C)CO)C[C@H](C)[C@@H](CN(C)C(=O)Nc1ccc(F)cc1)O2,0,/,/,/,/,/,/
CC(C)CNC(=O)COc1ccc2c3c(c(=O)oc2c1)CCC3,-1,9,-9,19,6,/,/
O=C(c1cc(COc2ccc3ncccc3c2)on1)N1CCCC1,-10,8,42*,6,1,42*,9
COc1ccccc1CNC(=O)C[C@H]1CC[C@@H]2[C@@H](COc3ccc(NC(=O)Nc4ccc(F)c(F)c4)cc3C(=O)N2C)O1,1,/,/,/,/,/,/
Cc1nc2c(C)cccc2cc1C(=O)N/N=C/c1ccc(C(=O)O)cc1,0,5,-1,-2,7,/,/
COc1cc(N2C(=O)NC3CC2(C)Oc2ccccc23)cc(OC)c1OC (configuration not stated),/,4,33*,0,-3,3,-7
C[C@@H]1C[C@@H]([C@H](O)CC2CC(=O)NC(=O)C2)C(=O)[C@@H](C)C1,0,8,82*,0,-2,86*,33*
COc1ccccc1-c1cn(CC[C@H]2CC[C@@H](NC(=O)c3ccccc3F)[C@H](CO)O2)nn1,0,/,/,/,/,/,/
COc1cccc(NC(=O)CCSc2ccc3ccccc3n2)c1,/,6,68*,-1,4,84*,-7
N#CC(C#N)=NNc1ccc(-n2ccc(C(F)(F)F)n2)cc1,-2,14,32*,-2,-8,43*,39*
CCc1ccc(NC(=O)C(C)Sc2nc(-c3ccco3)c(C#N)c(=O)[nH]2)cc1 (configuration not stated),1,10,28*,1,0,16,-9
Cc1cc(=O)oc2cc(OC(C(=O)O)c3ccccc3)ccc12 (configuration not stated),0,24,-5,17,-3,/,/
CC=Cc1ccc2n(c1=O)C[C@H]1[C@H](CO)[C@@H](C(=O)NCC)[C@@H]2N1CCC(F)(F)F (mixture of isomers),2,/,/,/,/,/,/
CCCNC(=O)[C@H]1N[C@H]2c3ccc(C4=CCCCC4)c(=O)n3C[C@H]2[C@@H]1CO,0,/,/,/,/,/,/
CCN(CC)c1ccc(/C=N/NC(=S)NCc2ccccc2)c(O)c1,0,24,-3,7,1,/,/
CCSc1nc(N)c2c3c(sc2n1)CCC3,/,3,25*,11,-7,39*,-3
O=[N+]([O-])c1cc(/C=N/Nc2nc(N3CCCCC3)nc(N3CCCCC3)n2)ccc1O,1,12,-5,6,10,/,/
CC(C)C(=O)N1CCN(c2ccc(NC(=O)c3ccc([N+](=O)[O-])o3)cc2Cl)CC1,3,11,36*,-4,-2,11,98*
Cc1cc2ccccc2n1CCNC(=O)c1ccc(S(=O)(=O)N2CCOCC2)cc1,1,1,27*,-4,5,12,2
SMILES,TcdB inh,GDH-TPI counter,PrPC TRFRET,Mtb FBA inh,Y pestis TopoI,PrPC TRFRET cf,LD9 tox
CCn1c(Cl)c(C=O)s/c1=N\S(=O)(=O)c1ccccc1,1,21,53*,-1,1,102*,94*
CC(C)[C@H](NC(=O)OC(C)(C)C)c1nnc(S(=O)(=O)Cc2c(F)cccc2Cl)o1,0,3,30*,-3,20,28*,66*
COc1cc2nc(CN3CC=C(c4ccccc4)CC3)[nH]c(=O)c2cc1OC,0,0,24*,-2,4,47*,25*
COc1ccc(Cn2cccc(NC(=O)Nc3cccc(OC)c3)c2=O)cc1,0,20,25*,0,15,29*,-7
C[C@@H]1CN([C@H](C)CO)S(=O)(=O)c2ccc(C3=CCCC3)cc2O[C@@H]1CN(C)C(=O)c1cnccn1,1,/,/,/,/,/,/
COc1cccc(N2CCN(c3nc(-c4ccccc4C)cc(=O)[nH]3)CC2)c1,0,15,31*,0,2,33*,14*
O=c1oc(CCCO)cc2ccc(Br)cc12,-7,-4,14,1,-7,/,/
C[C@@H]1CCCCO[C@H](CN(C)C)[C@@H](C)CN([C@@H](C)CO)C(=O)c2cc(NS(=O)(=O)c3ccccc3)ccc2O1,0,/,/,/,/,/,/
C[C@H](CO)N1C[C@H](C)[C@@H](CN(C)Cc2ccc3c(c2)OCCO3)OCc2cn(nn2)CCCC1=O,1,/,/,/,/,/,/
O=C(COC(=O)c1n[nH]c2ccccc12)NCCc1ccc(Cl)cc1,1,0,-4,3,-1,/,/
Cc1ccc(S(=O)(=O)N2CCN(CC(O)c3ccccc3)CC2)cc1 (configuration not stated),2,4,8,0,7,/,/
COc1ccc(N(C)S(=O)(=O)c2cccc(C(=O)OC(C(=O)Nc3cc(C)cc(C)c3)c3ccccc3)c2)cc1 (configuration not stated),1,7,26*,2,-3,16,-2
Nc1ncnc2c1ccn2[C@@H]1O[C@H](CO)[C@@H](O)[C@H]1O,1,4,77*,1,5,68*,94*
CCOC(=O)c1oc2ccccc2c1NC(=O)CN1CCN(C)CC1,2,0,-8,2,-13,/,/
c1ccc(-c2ccc(CNc3nc(-c4ccccn4)nnc3-c3ccccc3)cc2)cc1,/,/,29*,/,/,37*,28*
Cc1cc2cc(CNS(=O)(=O)c3ccccc3)ccc2n1C,1,4,35*,0,4,29*,-5
COc1cccc(NC(=O)CCC2CCN(C(=O)C3CC=CCC3)CC2)c1 (configuration not stated),0,4,29*,4,-4,8,-3
C[C@H](CO)N1C[C@H](C)[C@H](CN(C)Cc2ccc(C(=O)O)cc2)Oc2c(NC(=O)Nc3cccc4ccccc34)cccc2C1=O,-1,/,/,/,/,/,/
CC(=O)c1cccc(NS(=O)(=O)c2ccc(-c3cnc(C4CC4)o3)cc2)c1,4,-4,30*,3,11,22,19*
